Screening data: PubChem, Sanford-Burnham Center for Chemical Genomics
CYP2C9 activ: human CYP2C9 activators, primary screen, biochemical, luminescence | AID 1024, 2008 | Cytochrome P450 2C9 (Homo sapiens), P11712 | recombinant CYP2C9, luciferin-H conversion; stronger effect = higher value; factor 1 = untreated enzyme, 0 = blocked | activation factor at 5 µM | 96,000 compounds, 1.4% hits;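 active means activation factor of 2 or more for CYP2C9 at a 5 µM dose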;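 further: 0 = sulfaphenazole-blocked wells and 1 = vehicle-only wells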
CYP2C9 inh: blockers of cytochrome P450 2C9 activity – biochemical, luminescence, ADME assay, primary screen; P11712; CYP2C9 Supersomes, luciferin-H conversion; inhibition, % at 5 µM; 96,000 compounds, 20% hits; AID 777, 2007;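 active means blocking of liver enzyme CYP2C9 beyond about 50% at 5 µM, limit read from the data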
CD11b adhes inh: inhibitors of CD11b/CD18 adhesion to fibrinogen, primary screen, K562 cells, luminescence | AID 1497, 2009 | inhibition, % at 10 µM | ATPlite luminescence; Mn2+ added to activate the integrin | 93,000 compounds, 0.54% hits | Integrin beta-2 (Homo sapiens) + Integrin alpha-M (Homo sapiens), P05107+P11215;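 active means primary inhibition of 50% or more at 10 µM, then 40% or more on retest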
Target sequence (P05107 whole entry, looked up, other chains not shown): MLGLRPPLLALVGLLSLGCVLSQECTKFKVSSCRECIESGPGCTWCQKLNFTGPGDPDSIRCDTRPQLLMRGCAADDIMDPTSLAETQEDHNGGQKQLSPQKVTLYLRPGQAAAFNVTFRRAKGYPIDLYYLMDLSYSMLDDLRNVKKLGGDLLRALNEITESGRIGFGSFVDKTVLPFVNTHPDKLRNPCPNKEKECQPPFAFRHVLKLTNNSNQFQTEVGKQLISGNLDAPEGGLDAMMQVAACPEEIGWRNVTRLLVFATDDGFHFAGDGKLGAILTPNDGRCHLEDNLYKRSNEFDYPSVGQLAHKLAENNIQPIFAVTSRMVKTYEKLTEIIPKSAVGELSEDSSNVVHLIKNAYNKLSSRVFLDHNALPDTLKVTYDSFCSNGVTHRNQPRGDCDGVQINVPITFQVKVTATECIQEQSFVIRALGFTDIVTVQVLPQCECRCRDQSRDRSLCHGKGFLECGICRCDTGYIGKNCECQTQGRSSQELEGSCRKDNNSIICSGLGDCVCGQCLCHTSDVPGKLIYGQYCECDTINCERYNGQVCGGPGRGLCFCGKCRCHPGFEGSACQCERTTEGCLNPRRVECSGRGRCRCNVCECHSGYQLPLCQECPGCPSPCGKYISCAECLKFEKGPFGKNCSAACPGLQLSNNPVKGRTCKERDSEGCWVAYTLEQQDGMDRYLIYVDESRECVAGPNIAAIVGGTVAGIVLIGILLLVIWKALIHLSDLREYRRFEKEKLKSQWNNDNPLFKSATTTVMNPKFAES
CYP2C19 act: human CYP2C19 activators, primary screen, biochemical, luminescence | Cytochrome P450 2C19 (Homo sapiens), P33261 | recombinant CYP2C19, luciferin-H EGE luminescence; stronger effect = higher value; 0 = fully inhibited enzyme, 1 = untreated enzyme | activation factor at 5 µM | 96,000 tested, under 10 active | AID 1025, 2008;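 active means activation factor of at least 2 at 5 µM in the primary screen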;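 further: 0 = wells with 2.5 mM tranylcypromine and 1 = vehicle-only wells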
Mac1 fbg enh: enhancers of CD11b/CD18 adhesion to fibrinogen, primary screen, K562 cells, luminescence. ATPlite luminescence. activation, % at 10 µM. 93,000 compounds, 0.07% hits;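 active means 10 µM primary screen giving 50% or more activity, confirmed by 40% or more on retest at that dose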
CYP2C19 inh: blockers of cytochrome P450 2C19 activity – biochemical, luminescence, ADME assay, primary screen. P33261. AID 778, 2007. inhibition, % at 5 µM. 96,000 compounds, 21% hits. CYP2C19 Supersomes, luciferin-H EGE luminescence, 30 min;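 active means CYP2C19 inhibition above a set limit at 5 µM in the primary screen, cut at about 50% in these data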;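 further: plate controls were negative control wells for no effect and 2.5 mM tranylcypromine positive control for full effect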
Numbers without * were called inactive; nt = not tested or not shown. Sampled rows, rich in hits. Any-hit rate of the full collection: about 28%.

SMILES | CYP2C9 activ | CYP2C9 inh | CD11b adhes inh | CYP2C19 act | Mac1 fbg enh | CYP2C19 inh
Fc1cc(F)c2nc(N3CCCCC3)sc2c1 | 0.9 | 6 | -5 | 0.9 | -2 | 13
CCN1C=C(Cc2ccccc2C)C2=C(C1)C(c1ccccc1C)C(C#N)=C(N)O2 (centres undefined) | 0 | 99* | 6 | 0.1 | -1 | 85*
O=C(NC1CCCCC1)C(c1ccc(O)cc1)N(CC1CCCO1)C(=O)C1COc2ccccc2O1 (centres undefined) | 0.3 | 69* | -12 | 0.3 | 1 | 70*
CCOc1ccc(S(=O)(=O)Oc2ccc3ccccc3c2)cc1 | nt | nt | 92 | nt | -7 | nt
FC(F)(F)c1cccc(Cn2nnnc2-c2cccc(C(F)(F)F)c2)c1 | 0.5 | 54* | nt | 0.1 | nt | 92*
CCCC1=C(C(=O)OCC)C(c2ccccc2OC)NC(=O)N1 (centres undefined) | 0.8 | 22 | -16 | 0.7 | 0 | 29
Nn1c(SCC(=O)N2CCOCC2)nnc1-c1ccccc1Cl | 1 | 0 | nt | 1.1 | nt | -5
COc1ccc(C2CC(=O)N3CN(c4ccc(C)c(Cl)c4)CSC3=C2C#N)cc1OC (centres undefined) | 0 | 96* | 14 | 0.8 | -12 | 21
COC(=O)c1ccccc1NC(=O)CSc1nnc(-c2ccncc2)o1 | 0.6 | 39 | nt | 0.3 | nt | 68*
O=C(NCCSc1ccccc1)c1cccnc1 | 0.8 | 22 | 3 | 0.6 | 5 | 40
O=C(NCCc1ccccc1)c1ccc(-n2cnnn2)cc1 | 1 | -4 | -13 | 0.9 | 3 | 8
CC(NC(=O)C1CCCN(C(=O)N(C)C)C1)c1ccccc1 (centres undefined) | 0.5 | 53* | -4 | 0.7 | -4 | 29
O=C(Nc1ccc2oc(-c3ccccc3F)nc2c1)c1ccc2c(c1)OCCO2 | 0.5 | 51* | 15 | 0.5 | -3 | 49
CCc1ccccc1N1CCN(S(=O)(=O)c2ccc(F)c(C)c2)CC1 | 0.1 | 90* | 28 | 0.1 | 5 | 90*
CCc1nnc(NC(=O)c2ccc(COc3ccccc3)o2)s1 | 0.7 | 35 | -22 | 0.9 | 4 | 6
Fc1ccc(C(CCCn2nnc(-c3cccnc3)n2)c2ccc(F)cc2)cc1 | 0.4 | 59* | 44 | 0.4 | -2 | 59*
O=S(=O)(c1ccccc1Cl)N1CCC(O)(c2ccc3c(c2)OCO3)CC1 | 1.5 | -54 | -3 | 0 | 0 | 97*
COc1ccc(N(C)S(=O)(=O)c2cccc(C(=O)NC3=NCCS3)c2)cc1 | 0.4 | 64* | -12 | 0.6 | -1 | 44
O=C(CSc1nc(-c2ccccc2)cs1)Nc1ccccc1[N+](=O)[O-] | nt | nt | 24 | nt | 10 | nt
COc1cc(C)nc(NS(=O)(=O)c2ccc(C)cc2)n1 | 0.9 | 10 | 0 | 0.8 | -1 | 17
Cc1ccc2c(COC(=O)c3n[nH]c4ccccc34)cc(=O)oc2c1 | 0.4 | 57* | 2 | 0.9 | -5 | 12
CCC(=O)N(CCCN(C)C)c1nc(-c2cc(OC)ccc2OC)cs1 | 0.9 | 14 | -51 | 0.8 | 4 | 25
O=c1c2ccccc2nnn1CSc1nnc(C2COc3ccccc3O2)n1-c1ccccc1 (centres undefined) | 0.1 | 90* | 7 | 0.1 | 3 | 87*
CCc1nc2sc3ccccc3c(=O)c2c(=O)n1CCOC | 0.9 | 12 | -1 | 0.8 | 3 | 16
N#CC1=C(N)NC(SCc2ccc(F)cc2)=C(C#N)C12CCCCC2 | 0 | 100* | 77* | 0 | -6 | 100*
